Screens as filed in PubChem BioAssay.
Fam108B counter: counter-screen for RBBP9 inhibitors: inhibitors of mouse Fam108B | 0.33% of 300,000 active | AID 1947 | inhibition, % at 9.51 µM | recombinant Fam108B, FP-Rh probe fluorescence polarization;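 active = inhibition above the screen mean inhibition plus 3 SD, computed separately per campaign, cut at about 18% in these data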;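 also: inhibitors lower polarization as less probe binds the enzyme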
PME-1 inh: blocks human protein phosphatase methylesterase 1. recombinant PME-1, FP-Rh probe fluorescence polarization. inhibition, % at 5.9 µM. 0.53% of 320,000 active. AID 2130;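 active = inhibition above the campaign mean of all compounds plus 3 SD, cut at about 26% in these data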;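 also: competitive labeling of PME-1 active site by serine hydrolase directed probe; inhibitors block probe labeling so polarization falls and inhibition rises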
Target sequence (Q9Y570 whole entry, looked up): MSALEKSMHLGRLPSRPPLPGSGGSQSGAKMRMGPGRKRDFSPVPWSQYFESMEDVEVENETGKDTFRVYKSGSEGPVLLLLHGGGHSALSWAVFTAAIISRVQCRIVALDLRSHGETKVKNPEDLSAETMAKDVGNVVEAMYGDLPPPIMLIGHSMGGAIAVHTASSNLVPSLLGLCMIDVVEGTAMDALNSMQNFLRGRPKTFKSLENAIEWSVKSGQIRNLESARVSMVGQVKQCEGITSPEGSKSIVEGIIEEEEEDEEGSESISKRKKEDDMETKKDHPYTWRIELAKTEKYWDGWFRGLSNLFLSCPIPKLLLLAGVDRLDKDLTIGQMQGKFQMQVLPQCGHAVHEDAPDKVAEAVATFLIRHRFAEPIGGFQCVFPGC
LYPLA2 inh: blocks human lysophospholipase 2, a PME1 counter-screen. recombinant LYPLA2, FP-Rh probe fluorescence polarization. inhibition, % at 5.9 µM. 0.38% of 320,000 active. AID 2177;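 active = inhibition above the screen-wide mean plus 3 SD, limit set per campaign, cut at about 26% in these data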
PREPL inh: inhibits the human prolyl oligopeptidase-like enzyme; recombinant PREPL, fluorescence polarization activity-based probe; inhibition, % at 5.96 µM; AID 2751; 0.68% of 320,000 active; Q4J6C6; in the data active = inhibition above about 43%
GSTO1 counter: counter-screen for RBBP9 inhibitors: inhibitors of human GSTO1; recombinant GSTO1, activity-based probe fluorescence polarization; inhibition, % at 5.96 µM; 1.1% of 300,000 active; AID 1974;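 active = inhibition above the campaign mean inhibition plus 3 SD, cut at about 35% in these data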
Target sequence (P78417 whole entry, looked up): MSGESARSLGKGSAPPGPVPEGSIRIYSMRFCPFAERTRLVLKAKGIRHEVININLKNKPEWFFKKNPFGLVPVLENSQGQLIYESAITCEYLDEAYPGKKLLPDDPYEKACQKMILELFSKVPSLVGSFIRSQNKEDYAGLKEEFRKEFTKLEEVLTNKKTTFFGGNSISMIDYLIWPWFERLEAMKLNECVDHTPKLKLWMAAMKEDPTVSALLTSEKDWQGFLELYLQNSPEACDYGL
LYPLA1 inh: LYPLA1 (human) inhibition in PME1 counter-screen | O75608 | inhibition, % at 5.9 µM | 0.16% of 320,000 active | recombinant LYPLA1, FP-Rh probe fluorescence polarization;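 active = inhibition above the mean of all tested compounds plus 3 SD, set per campaign, cut at about 14% in these data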;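 also: inhibitors block serine hydrolase probe labeling of LYPLA1 so polarization falls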
LYPLA1 conf: LYPLA1 (human) inhibition, confirmation counter-screen. shares compounds with LYPLA1 inh. recombinant LYPLA1, FP-Rh probe fluorescence polarization. inhibition, % at 5.9 µM. 69% of 480 active. AID 2233;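 active = mean inhibition across replicates above the hit cutoff set in the primary screen, cut at about 15% in these data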;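 also: loss of FP-Rh probe labeling of LYPLA1 seen as lower polarization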
LYPLA2 confirm: counter-screen for PME1 inhibitors: confirmation of human LYPLA2 inhibitors; inhibition, % at 5.9 µM; AID 2232; shares compounds with LYPLA2 inh; 72% of 1,100 active; recombinant LYPLA2, FP-Rh probe fluorescence polarization;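 active = mean inhibition across replicates above the hit cutoff set in the primary screen, cut at about 26% in these data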;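 also: blocked labeling of the enzyme by serine hydrolase FP-Rh probe lowers polarization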
A number is an active result; – = inactive; · = not tested or not shown. Most compounds without a hit are left out; they make up all but 2% or so of the library.

SMILES	Fam108B counter	PME-1 inh	LYPLA2 inh	PREPL inh	GSTO1 counter	LYPLA1 inh	LYPLA1 conf	LYPLA2 confirm
Cc1ccc(OCCNC(=O)CCc2ccccc2)cc1C	–	–	–	–	–	–	·	·
O=[N+]([O-])c1cccc(/C=N/N2CCN(Cc3ccc(Cl)cc3)CC2)c1	–	–	40.9	–	–	28.6	36.5	53.4
N#Cc1c(N)nc(SCc2ccncc2)c(C#N)c1-c1cccs1	–	–	41.9	–	–	39.1	40.5	43.0
CSCC[C@H](NC(=O)[C@H](Cc1ccccc1)n1c(=O)[nH]c2ccccc2c1=O)C(=O)N1CCC[C@H]1C(=O)O	–	–	–	–	–	–	·	·
Clc1cccc(N2CCN(CCNc3nc4ccccc4n4cnnc34)CC2)c1	–	–	67.2	–	–	16.7	31.9	62.1
Cc1ccc(NC(=O)C2=C(C(=O)O)CCCC2)cc1Br	–	–	–	–	–	–	·	·
CCCOc1ccc(C2=CSC3=NCCN23)cc1[N+](=O)[O-]	–	–	–	–	–	–	·	·
COc1ccc(C)cc1NC(=O)c1ccccc1NS(=O)(=O)c1ccc(Cl)s1	–	–	–	–	–	–	·	·
CC(=O)N1CCC2(CC1)C/C(=N\NC(=S)Nc1ccccc1C)c1cc(O)ccc1O2	–	–	48.3	–	–	17.2	29.0	54.6
C=CCN(CC=C)C(=O)c1cc2ccccc2c(=O)o1	–	–	–	–	–	–	·	·
Cc1ccc(OCc2cc(C(=O)N3CCC(Oc4cccnc4)CC3)no2)cc1C	–	–	47.9	–	–	38.3	37.7	38.3
OC(CN1CCN(c2cccc(C(F)(F)F)c2)CC1)c1c[nH]c2ccccc12 (centres undefined)	–	–	56.6	–	–	22.6	29.7	48.9
COC(=O)[C@H](CCSC)NC(=O)Nc1cccc(Br)c1	–	–	–	–	–	–	·	·
O=C1N=C(N2CCN(Cc3ccccc3)CC2)S/C1=C/c1cccs1	–	–	46.8	–	–	25.1	35.6	55.4
Cc1c(Br)c([N+](=O)[O-])nn1CC(=O)Nc1ccc(Cc2ccncc2)cc1	–	–	59.0	–	–	23.4	34.6	66.7
CCN(CC)S(=O)(=O)c1cccc(C(=O)NCC2CCCCC2)c1	–	–	–	–	–	–	·	·
O=c1ccc2ccc(Oc3ccc([N+](=O)[O-])cc3Cl)cc2o1	–	–	69.9	–	–	16.2	21.8	66.4
COc1ccc(-n2nc(C(=O)NCC(=O)N3CCN(Cc4ccccc4)CC3)c3ccccc3c2=O)cc1	–	–	68.7	–	–	42.5	46.7	66.8
Cc1[nH]c2ccccc2c1C(=O)CN1CCN(C/C=C/c2ccccc2)CC1	–	–	55.8	–	–	31.4	30.6	53.7
O=C(COc1ccc(Br)cc1)Nc1ccc(Cc2ccncc2)cc1	–	–	29.6	–	–	23.1	25.2	–
NS(=O)(=O)c1ccc(CCNC(=O)c2cc([N+](=O)[O-])ccc2N2CCCCC2)cc1	–	–	30.0	–	–	78.2	77.3	–
O=S(=O)([N-]c1nc2ccccc2nc1-[n+]1ccc(CCCc2ccccc2)cc1)c1cccs1	–	–	–	–	–	–	·	·
Cc1cc(OCC(=O)NCCCN2CCOCC2)c2c(C)c(C)c(=O)oc2c1	–	–	–	–	–	–	·	·
O=C(c1cc(COc2cccc(C(F)(F)F)c2)on1)N1CCC(Oc2cccnc2)CC1	–	–	34.7	–	–	39.6	50.2	37.7
COc1ccc(/C=N/NC(=O)c2cnccn2)cc1O	–	–	–	–	–	–	·	·
SMILES	Fam108B counter	PME-1 inh	LYPLA2 inh	PREPL inh	GSTO1 counter	LYPLA1 inh	LYPLA1 conf	LYPLA2 confirm
O=c1[nH]c(CN2CCN(C/C=C/c3ccccc3)CC2)nc2cc(Cl)ccc12	–	–	32.0	–	–	34.4	40.7	31.1
O=C(O)c1ccc2c(c1)C(=O)N(CCCCCCCN1C(=O)c3ccc(C(=O)O)cc3C1=O)C2=O	–	–	47.2	–	–	68.8	73.4	47.6
CC1CN(S(=O)(=O)c2ccc(C(=O)N(C)C3CCCCC3)cc2)CC(C)O1 (centres undefined)	·	·	·	–	·	·	·	·
O=C(O)c1cccc(N/N=C(\N=Nc2ccccc2)c2ccccc2)c1	–	–	–	–	–	–	·	·
COc1cccc(OCC(=O)NNC(=O)C(=O)Nc2cccc(C)c2)c1	–	–	–	–	–	–	·	·
Cc1ccc2c(c1)N(C(=O)CCC(=O)N1CCC(C(N)=O)CC1)CC(C)O2 (centres undefined)	–	–	–	–	–	–	·	·
C[C@@H]1O[C@@H](O[C@@H]2C(=O)c3c(O)cc(O)cc3O[C@H]2c2ccc(O)c(O)c2)[C@H](O)[C@H](O)[C@H]1O	·	–	–	–	·	–	·	·
COc1cc([C@H]2Oc3cc([C@H]4Oc5cc(O)cc(O)c5C(=O)[C@@H]4O)ccc3O[C@@H]2CO)ccc1O	–	–	70.2	–	–	20.8	37.0	74.5
COc1ccc(-n2nc(C(=O)NCC(=O)N3CCN(Cc4ccc5c(c4)OCO5)CC3)c3ccccc3c2=O)cc1OC	–	–	73.9	–	–	50.3	63.4	82.0
N#Cc1ccc(/C=N/NC(=S)Nc2ccc(S(=O)(=O)N3CCOCC3)cc2)cc1	–	–	–	–	–	–	·	·
O=C(N/N=C/c1cccnc1)c1ccc(CN2c3cccc4cccc(c34)S2(=O)=O)cc1	–	–	–	–	–	–	·	·
CCOC(=O)CSc1nnc(CSc2nc3sc4c(c3c(=O)[nH]2)CCCC4)n1-c1ccccc1	–	–	77.5	–	–	15.8	15.4	80.0
CCOC(=O)CCc1c(C)nc(SCc2ccc(C(=O)O)cc2)c(C#N)c1C	–	–	43.3	–	–	20.4	39.4	58.9
COC(=O)c1oc2ccc(OC)cc2c1N	–	–	–	–	–	–	·	·
O=C(CCCCCN1C(=O)c2ccccc2C1=O)Nc1ccc(S(=O)(=O)N2CCCCC2)cc1	–	–	41.8	–	–	26.4	29.7	41.5
Cc1cc(C)c2nc(N(CCCN(C)C)C(=O)c3ccc(S(=O)(=O)N4CC(C)OC(C)C4)cc3)sc2c1 (centres undefined)	–	–	–	–	–	–	·	·
NS(=O)(=O)c1cccc(NC(=O)COC(=O)Cc2n[nH]c(=O)c3ccccc23)c1	·	–	–	–	·	–	·	·
COc1ccc(N2CCN(C(=O)CNC(=O)c3cn(-c4ccccc4OC)c(=O)c4ccccc34)CC2)cc1	–	–	76.3	–	–	15.4	25.7	81.0
O=C(c1ccc(N2CCOCC2)cc1[N+](=O)[O-])N1CCOCC1	–	–	–	–	–	–	·	·
